Here are results for 1 molecule from PubChem BioAssay (NCATS).

Values joined by “and” are separate entries in the source; they are usually repeats but may differ in a detail not shown here. Identical values can stand only once. Records with an inconclusive call do not appear. Active and inactive are the calls of the source. Unless noted, calls follow the shape of the dose curve; as a rule, active = well fitted curve in the direction sought with a large enough effect; inconclusive = small, poorly fitted or top-dose-only effect, or another doubt; inactive = no such curve, though single readings can be large; an effect the other way counts as inactive or inconclusive.

Experiment [1] is described as follows: AP1 Signaling Pathway (AID 357; active = well fitted curve in either direction with a large enough effect, not every such curve was filed as active; also: % is scaled to controls: 0 for no effect and ±100 for the full control effect). The note with it: ME-180 AP-1-bla reporter, EGF-induced, beta-lactamase ratio, 5 h. Summed up: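 AP-1-bla ME-180 cells, Opti-MEM + 0.5% dialyzed FBS, plated overnight 37 °C. Cpd titration + EC50 EGF, 5 h 37 °C. CCF4 2.5 h RT; ex 405, em 460/530 ratio → %activity, AC50.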
Experiment [2] can be described thus: NFAT Signaling Pathway (AID 444; active = well fitted curve in either direction with a large enough effect, not every such curve was filed as active;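 also: carbachol stimulus at about its EC50 of 1 µM final; % is scaled to controls: 0 for no effect and ±100 for the full control effect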). The note with it: Jurkat NFAT-bla M1, carbachol, beta-lactamase ratio, 5 h. Summed up:
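Read-out: CCF4 FRET ratio (460 nm/530 nm) after 1 h RT dye loading, used for %activity and AC50 from titration series. Cells: Jurkat NFAT-β-lactamase/M1 line, treated with compound plus 1 uM carbachol for 5 h, 37 °C.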

The nature of experiment [3]: Stat Signaling Pathway (AID 446; active = well fitted curve in either direction with a large enough effect, not every such curve was filed as active;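 also: ME-180 cervical cancer cells given 40 pM IL-6 alongside compound; SIE-controlled beta-lactamase reporter measured as 460/530 nm FRET emission ratio; % is scaled to controls: 0 for no effect and ±100 for the full control effect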). The conditions noted are these: ME-180 (cervical carcinoma) SIE beta-lactamase reporter, IL-6 stimulated, 5 h. In a few lines: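 Emission at 460 and 530 nm (excitation 405 nm) reports SIE-controlled beta-lactamase in ME-180 cells. Cells received compound with 40 pM IL-6 for 5 hrs at 37 C; data scaled between 300 pM IL-6 and 125 nM JAK-inhibitor controls.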

Experiment [4] has as its target Glucocorticoid receptor (Homo sapiens) (UniProt P04150). The experiment can be described thus: GR-GFP Redistribution (AID 450;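 active = compounds whose dose series gives a full or clear partial fitted curve of increased nuclear translocation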; also: potency is read from the fitted curve at half-maximal effect). The conditions noted are these: U2OS GR-GFP nuclear translocation, laser cytometry, 2 h.
Experiment [5] shares this target. The experiment can be described thus: GR-EFC Redistribution (AID 451; calls by dose curve; also: potency is read from the fitted curve at half-maximal effect). The note with it: CHO-K1 GR-EFC translocation, beta-gal luminescence, 2 h. Summed up:
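Translocation of GR-ED fusion to nuclear EA restores b-gal, read by luminescence after 1 h room-temperature detection. Engineered CHO-K1 biosensor cells, 1,000/well, exposed 2 h at 37 C to titrations up to 46 uM final.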

For experiment [6], the target named is 3',5'-cyclic-AMP phosphodiesterase 4B (Homo sapiens) (UniProt Q07343). The experiment can be described thus: qHTS Assay for Inhibitors of PDE-IV (AID 607; active = well fitted activation curve with a large enough effect in the main read-out, with a control signal flat, not every such curve was filed as active; also: % of control where 0% means no effect). The conditions noted are these: HEK293 ACTOne CNG channel cells, membrane potential fluorescence; series mostly up to 22.9 µM. Summed up: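 The readout is membrane depolarisation from a cAMP-sensing CNG channel, detected with a potential dye at ex 535/em 590. Cells were HEK293-derived (endogenous PDE-IV) at 1000 cells/well, titrated up to 22.9 uM final.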
Background: qHTS replaces the single test concentration by a dilution series.

Experiment [7] is described as follows: qHTS Assay for Identification of Small Molecule Agonists for Thrombopoietin (TPO) Signaling Pathway (AID 917). Also: % is scaled to controls: 0 for no effect and ±100 for the full control effect. The conditions noted are these: TPO signaling pathway reporter cells, agonist qHTS, stimulated with TPO at its EC50; series mostly up to 38.5 µM. Summed up:
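Quantitative HTS for pathway activators: compounds were pin-transferred onto IL-3-starved Ba/F3 cells expressing human TPO receptor, TPO was added at its EC50 (26 pM final), and after 24 hrs at 37 C reporter luciferase was measured.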

Experiment [8] deals with Muscarinic acetylcholine receptor M1 (Rattus norvegicus) (UniProt P08482). The experiment can be described thus: qHTS Assay for Antagonists of Acetylcholine Muscarinic M1 Receptor: Kinetic Measurement of Intracellular Calcium Response (AID 943).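 Also: Fluo-4 calcium signal as peak divided by basal fluorescence over 4 min; nearly all actives have a fitted effect of over 75% in size.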 The note with it: M1-expressing cells, kinetic intracellular calcium fluorescence; series mostly up to 35.3 µM. Summed up: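 Antagonism measured as reduction of carbachol-evoked (EC80, 100 nM final) calcium flux in rat M1-CHO cells after 10 min compound exposure. Fluo-4 signal read kinetically; ratio of maximal to basal fluorescence.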

Experiment [9] has the same target. Description: qHTS Assay for Antagonists of Acetylcholine Muscarinic M1 Receptor: Measurement of IP-One Response (AID 944). Also: nearly all actives have a fitted effect of over 75% in size. The note with it: CHO-M1 cells, IP-One HTRF, antagonist mode; series mostly up to 46.1 µM. In a few lines: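 IP1 accumulation measured via TR-FRET between d2-IP1 and Eu-cryptate anti-IP1 antibody after carbachol (200 nM, EC80) stimulation for 30 min; rat M1-transfected CHO cells received compound 10 min before agonist.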

The target of experiment [10] is Pyruvate kinase (Leishmania mexicana) (UniProt Q27686). Description: qHTS Validation Assay for Inhibitors of Leishmania Mexicana Pyruvate Kinase (AID 945).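 Also: 0% = DMSO only neutral control wells.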 The note with it: purified L. mexicana pyruvate kinase, enzyme activity, E451W mutant enzyme; series mostly up to 57.5 µM. In a few lines:
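Luminescent ATP detection (PKLight) after a 1 h room-temperature reaction of 0.2 nM LmPYK E451W mutant with 0.5 mM PEP and 0.1 mM ADP at pH 7.2. Activity is normalized to DMSO-only control wells.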

In experiment [11] the target is Pyruvate kinase PKM (Homo sapiens) (UniProt P14618). Description: qHTS Assay for Activators of Human Muscle Pyruvate Kinase (AID 954; active = well fitted curve in the direction sought with a large enough effect, not every such curve was filed as active;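 also: 0% = uninhibited enzyme and -100% = no enzyme or full thiadiazolimine inhibition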). The conditions noted are these: purified human muscle pyruvate kinase, luciferase-coupled luminescence, 1 h; series mostly up to 57.5 µM. Summed up: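 PKM2, human, >95% pure, 0.1 nM; PEP 0.5 mM (Km), ADP 0.1 mM; 50 mM imidazole pH 7.2, 50 mM KCl, 0.01% Tween 20, 0.05% BSA; 1 h RT; luciferase luminescence readout.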

In experiment [12] the target is alpha-glucosidase (Oryza sativa, rice) (UniProt Q653V4). Description: Counterscreen for Glucocerebrosidase Inhibitors: qHTS Assay for Rice alpha-Glucosidase at pH 5.0 (AID 997).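 Also: 0% = full activity with enzyme and -100% = basal without enzyme.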 The note with it: rice alpha-glucosidase enzyme activity; series mostly up to 76.9 µM. In a few lines: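 Endpoint fluorogenic assay at pH 5.0: compounds (0.7 nM to 77 uM) titrated against 4 nM rice enzyme and 400 uM 4-MU-alpha-glucoside for 20 min at room temperature; NaOH/glycine stop, read ex 365/em 440 nm, Hill-fitted AC50.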
A general note: The purpose of a counterscreen is to sort out artefacts and off-target activity.

Experiment [13] can be described thus: qHTS Assay for Lipid Storage Modulators (AID 1519; calls by dose curve). The conditions noted are these: Drosophila S3 cells, BODIPY lipid droplet/cell ratio, laser cytometry, cells loaded with oleic acid. In a few lines: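 Cells seeded at 5,000 per well were treated with compounds over a concentration series and loaded with oleic acid (400 uM, as added). Lipid droplet fluorescence (488 nm excitation, 500-530 nm channel) was read by laser-scanning cytometry and normalized to 20 uM Triacsin C.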

The target in experiment [14] is DNA dC->dU-editing enzyme APOBEC-3G (Homo sapiens) (UniProt Q9HC16). The experiment can be described thus: qHTS for inhibitors of Vif-A3G interactions: Validation (AID 588379). Also: 0% is about no effect. The note with it: Vif-A3G protein interaction assay; series mostly up to 46.1 µM. In a few lines:
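Yellow fluorescence (Ex 488, Em 500-530) of Vif-coexpressing HeLa A3G-eYFP cells, scanned by Acumen cytometer, reports blocked A3G degradation. Cells plated at 700/well overnight at 37 deg C before compound addition, then a further overnight compound incubation at 37 deg C.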

The subject of experiment [15] is Zika virus NS2B-NS3 protease. Description: Primary screen GU AMC qHTS for Zika virus inhibitors (AID 1347154).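 Also: 0% = no-inhibitor control and -100% = no-enzyme control; nearly all actives have a fitted effect of over 70% in size.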 The note with it: Zika NS2B-NS3 unlinked protease, AMC fluorogenic substrate; series mostly up to 54.1 µM. Summed up: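 Fluorogenic AMC-substrate cleavage by noncovalent NS2B-NS3 protease complex (25 nM, pH 8.0 Tris buffer with Tween 20) followed for 15 minutes at room temperature (~20% conversion). Percent inhibition from ex340/em450 signal change, fitted by 4-parameter Hill equation.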

Experiment [16] in a line: Counterscreen qHTS for small molecule stabilizers of the endoplasmic reticulum resident proteome: GLuc-NoTag assay (AID 1508627).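 Also: SH-SY5Y cells given compound then 100 nM thapsigargin to empty ER calcium; 0% = thapsigargin alone and -100% = DMSO vehicle control.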 The note with it: Gaussia luciferase NoTag secretion counterscreen, luminescence, thapsigargin 100 nM for final 4 h; series mostly up to 76.4 µM. Summed up: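 Counterscreen line: SH-SY5Y-GLuc-NoTag cells, treated with compound 19 hr before a 4 hr, 100 nM thapsigargin calcium depletion. Secreted Gaussia luciferase in the medium was measured by luminescence after coelenterazine was added (0.07x final), with cells unlysed.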

Sequence of Glucocorticoid receptor (Homo sapiens) (P04150 whole entry, looked up): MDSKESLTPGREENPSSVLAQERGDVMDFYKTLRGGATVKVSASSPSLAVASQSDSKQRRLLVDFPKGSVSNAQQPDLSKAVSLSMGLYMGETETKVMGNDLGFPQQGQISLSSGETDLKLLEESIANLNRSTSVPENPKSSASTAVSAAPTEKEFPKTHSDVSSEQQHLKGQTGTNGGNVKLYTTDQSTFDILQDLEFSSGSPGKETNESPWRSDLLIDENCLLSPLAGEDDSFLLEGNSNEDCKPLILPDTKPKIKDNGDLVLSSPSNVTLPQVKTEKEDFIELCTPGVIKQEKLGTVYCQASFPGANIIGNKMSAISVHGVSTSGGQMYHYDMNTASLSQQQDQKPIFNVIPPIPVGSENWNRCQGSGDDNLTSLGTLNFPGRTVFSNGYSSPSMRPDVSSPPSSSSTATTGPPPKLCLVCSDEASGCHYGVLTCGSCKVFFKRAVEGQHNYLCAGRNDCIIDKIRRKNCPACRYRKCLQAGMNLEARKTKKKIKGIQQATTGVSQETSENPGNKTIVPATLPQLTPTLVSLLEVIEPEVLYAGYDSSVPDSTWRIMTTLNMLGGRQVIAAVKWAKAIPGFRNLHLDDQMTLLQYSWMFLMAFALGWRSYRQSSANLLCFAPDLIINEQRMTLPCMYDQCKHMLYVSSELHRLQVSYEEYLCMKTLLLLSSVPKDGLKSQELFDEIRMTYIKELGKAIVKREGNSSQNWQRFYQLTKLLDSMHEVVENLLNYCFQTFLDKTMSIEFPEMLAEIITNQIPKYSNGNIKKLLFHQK
Sequence of Muscarinic acetylcholine receptor M1 (Rattus norvegicus) (P08482 whole entry, looked up): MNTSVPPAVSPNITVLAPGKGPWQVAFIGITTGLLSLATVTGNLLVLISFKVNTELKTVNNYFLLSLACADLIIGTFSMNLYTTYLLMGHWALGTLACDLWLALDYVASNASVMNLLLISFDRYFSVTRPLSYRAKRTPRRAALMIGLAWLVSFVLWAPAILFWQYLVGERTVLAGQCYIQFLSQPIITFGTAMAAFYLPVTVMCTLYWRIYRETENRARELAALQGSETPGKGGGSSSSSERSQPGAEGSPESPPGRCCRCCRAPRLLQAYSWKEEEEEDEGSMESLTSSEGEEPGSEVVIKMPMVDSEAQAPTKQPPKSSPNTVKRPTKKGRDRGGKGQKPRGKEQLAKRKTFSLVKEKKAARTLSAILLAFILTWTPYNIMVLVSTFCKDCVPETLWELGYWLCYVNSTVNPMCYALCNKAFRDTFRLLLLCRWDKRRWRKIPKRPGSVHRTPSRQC
Sequence of 3',5'-cyclic-AMP phosphodiesterase 4B (Homo sapiens) (Q07343 whole entry, looked up): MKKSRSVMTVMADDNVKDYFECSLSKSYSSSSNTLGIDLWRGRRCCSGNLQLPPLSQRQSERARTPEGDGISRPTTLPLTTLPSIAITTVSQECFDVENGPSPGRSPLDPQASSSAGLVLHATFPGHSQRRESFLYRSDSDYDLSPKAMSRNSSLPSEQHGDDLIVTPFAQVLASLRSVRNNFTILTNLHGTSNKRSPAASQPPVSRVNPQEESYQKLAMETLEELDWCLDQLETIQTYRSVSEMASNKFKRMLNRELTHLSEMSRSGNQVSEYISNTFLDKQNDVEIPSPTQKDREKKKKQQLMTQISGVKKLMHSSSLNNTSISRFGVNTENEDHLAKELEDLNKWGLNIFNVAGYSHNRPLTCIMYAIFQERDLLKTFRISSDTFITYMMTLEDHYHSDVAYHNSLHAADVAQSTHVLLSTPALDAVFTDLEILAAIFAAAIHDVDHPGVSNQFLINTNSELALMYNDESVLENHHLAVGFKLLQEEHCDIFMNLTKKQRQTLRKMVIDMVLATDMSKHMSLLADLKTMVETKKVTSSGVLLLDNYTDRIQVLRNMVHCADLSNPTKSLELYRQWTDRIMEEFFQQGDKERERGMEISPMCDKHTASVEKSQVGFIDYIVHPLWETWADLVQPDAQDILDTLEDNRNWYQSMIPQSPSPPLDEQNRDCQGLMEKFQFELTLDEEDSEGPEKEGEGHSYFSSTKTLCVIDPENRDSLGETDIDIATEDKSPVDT
Sequence of Pyruvate kinase (Leishmania mexicana) (Q27686 2-499 E452W): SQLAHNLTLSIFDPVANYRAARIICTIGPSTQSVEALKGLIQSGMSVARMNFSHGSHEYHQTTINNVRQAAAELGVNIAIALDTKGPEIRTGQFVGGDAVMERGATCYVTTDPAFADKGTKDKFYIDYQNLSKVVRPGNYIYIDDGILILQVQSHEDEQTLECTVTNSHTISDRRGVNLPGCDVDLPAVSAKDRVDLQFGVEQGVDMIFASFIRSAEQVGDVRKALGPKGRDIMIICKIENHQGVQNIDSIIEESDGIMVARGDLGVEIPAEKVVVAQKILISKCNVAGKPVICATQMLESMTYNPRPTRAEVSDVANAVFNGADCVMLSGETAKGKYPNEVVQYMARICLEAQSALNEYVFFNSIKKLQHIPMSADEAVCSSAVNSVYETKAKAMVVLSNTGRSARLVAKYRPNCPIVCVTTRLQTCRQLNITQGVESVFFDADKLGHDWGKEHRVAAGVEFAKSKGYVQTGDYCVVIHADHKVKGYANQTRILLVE
Sequence of DNA dC->dU-editing enzyme APOBEC-3G (Homo sapiens) (Q9HC16 whole entry, looked up): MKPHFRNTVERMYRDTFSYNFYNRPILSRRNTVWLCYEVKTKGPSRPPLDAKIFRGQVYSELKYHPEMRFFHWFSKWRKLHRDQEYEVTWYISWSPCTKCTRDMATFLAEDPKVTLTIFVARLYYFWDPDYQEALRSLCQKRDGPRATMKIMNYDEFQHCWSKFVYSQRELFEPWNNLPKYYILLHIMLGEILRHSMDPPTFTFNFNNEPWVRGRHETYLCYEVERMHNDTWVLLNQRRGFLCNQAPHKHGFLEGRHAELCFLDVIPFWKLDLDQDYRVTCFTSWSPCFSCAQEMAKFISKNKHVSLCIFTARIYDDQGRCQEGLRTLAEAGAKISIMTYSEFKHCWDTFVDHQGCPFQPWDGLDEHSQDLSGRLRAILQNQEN
Sequence of Pyruvate kinase PKM (Homo sapiens) (P14618 whole entry, looked up): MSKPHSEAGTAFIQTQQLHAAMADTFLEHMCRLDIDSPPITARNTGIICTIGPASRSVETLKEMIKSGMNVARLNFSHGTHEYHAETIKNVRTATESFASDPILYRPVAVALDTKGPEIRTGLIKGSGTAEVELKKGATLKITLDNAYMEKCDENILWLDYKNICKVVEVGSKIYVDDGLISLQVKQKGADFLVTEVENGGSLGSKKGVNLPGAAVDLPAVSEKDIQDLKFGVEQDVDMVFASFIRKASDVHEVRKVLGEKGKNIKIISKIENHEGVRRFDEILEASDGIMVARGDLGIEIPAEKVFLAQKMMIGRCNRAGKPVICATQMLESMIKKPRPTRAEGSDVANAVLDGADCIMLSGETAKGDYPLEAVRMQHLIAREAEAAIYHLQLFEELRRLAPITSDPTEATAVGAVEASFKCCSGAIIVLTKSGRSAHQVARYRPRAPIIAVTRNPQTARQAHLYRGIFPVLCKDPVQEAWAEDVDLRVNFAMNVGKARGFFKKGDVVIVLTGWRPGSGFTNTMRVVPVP

As for `O=C1N=C(O)CN1/N=C\c1ccc(-c2ccc([N+](=O)[O-])cc2)o1`, the activity change, negative = inhibition in [1] (at 17.2 µM (top of the series)) is -13.8% (inactive); in experiment [1] (at 38 µM (top of the series)), -14.1% (inactive); in [2] (at 17.2 µM (top of the series)) it was 4.77% (inactive); in experiment [2] (at 38 µM (top of the series)), -3.36% (inactive); in experiment [13] (at 25.7 µM (top of the series)), 3.41% (inactive). The activity, negative = inhibition in [3] (at 17.2 µM (top of the series)) is 9.37% (inactive); in [3] (at 38 µM (top of the series)) it was -4.41% (inactive). In addition, the Potency in experiment [4] was > 46 µM (inactive) and > 20.6 µM (inactive); in [5], > 46 µM (inactive) and > 20.6 µM (inactive). Moreover, the Potency entry in experiment [6], in experiment [7], in [8], in [9], in [10] and in experiment [14] was “inactive” throughout. In addition, the Potency result in [15] and in experiment [16] was “inactive” each time. The molecule was classed as inactive in experiment [11] and in experiment [12]. In addition, the max response in experiment [13] (measured here: cell count channel max response) turned out to be 3.82%; in [13] (measured here: lipid channel max response) it was 7.61%.
